# LYPLA2 counter = LYPLA2 (human) inhibition in PME1 counter-screen; inhibition, % at 5.9 µM; O95372; recombinant LYPLA2, FP-Rh probe fluorescence polarization; AID 2177; 320,000 tested, 0.38% active;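 active = inhibition above the screen-wide mean plus 3 SD, limit set per campaign, cut at about 26% in these data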;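 note: 0% = LYPLA2 with DMSO and 100% = wells lacking LYPLA2 enzyme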
# Target sequence (O95372 whole entry, looked up): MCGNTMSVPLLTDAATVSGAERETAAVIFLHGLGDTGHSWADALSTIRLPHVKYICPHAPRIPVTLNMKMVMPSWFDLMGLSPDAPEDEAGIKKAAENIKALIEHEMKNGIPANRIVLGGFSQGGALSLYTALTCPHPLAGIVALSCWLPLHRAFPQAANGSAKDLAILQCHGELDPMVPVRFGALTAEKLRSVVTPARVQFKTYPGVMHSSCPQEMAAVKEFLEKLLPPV
# LYPLA1 inh = LYPLA1 (human) inhibition in PME1 counter-screen | O75608 | recombinant LYPLA1, FP-Rh probe fluorescence polarization | inhibition, % at 5.9 µM | 320,000 tested, 0.16% active | AID 2174;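 active = inhibition above the mean of all tested compounds plus 3 SD, set per campaign, cut at about 14% in these data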;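 note: inhibitors block serine hydrolase probe labeling of LYPLA1 so polarization falls; 0% = enzyme with DMSO and 100% = wells lacking LYPLA1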
# PME-1 inh = PME-1 (human) inhibition. Q9Y570. recombinant PME-1, FP-Rh probe fluorescence polarization. inhibition, % at 5.9 µM. 320,000 tested, 0.53% active. AID 2130;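 active = inhibition above the campaign mean of all compounds plus 3 SD, cut at about 26% in these data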;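 note: competitive labeling of PME-1 active site by serine hydrolase directed probe; 0% = PME-1 with DMSO and 100% = wells lacking PME-1 enzyme; inhibitors block probe labeling so polarization falls and inhibition rises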
# Target sequence (Q9Y570 whole entry, looked up): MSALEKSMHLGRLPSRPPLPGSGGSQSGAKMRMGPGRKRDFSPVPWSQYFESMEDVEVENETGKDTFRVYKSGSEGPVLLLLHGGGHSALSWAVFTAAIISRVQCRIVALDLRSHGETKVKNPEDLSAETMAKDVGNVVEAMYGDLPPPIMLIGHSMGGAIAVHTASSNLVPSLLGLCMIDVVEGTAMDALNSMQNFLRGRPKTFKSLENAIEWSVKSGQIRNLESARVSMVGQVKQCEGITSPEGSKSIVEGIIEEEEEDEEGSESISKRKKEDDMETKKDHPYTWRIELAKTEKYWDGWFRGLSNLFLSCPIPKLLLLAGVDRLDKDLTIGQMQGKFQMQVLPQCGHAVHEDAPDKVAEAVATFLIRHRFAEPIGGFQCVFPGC
# PAD4 inh = blocks human protein arginine deiminase 4 | inhibition, % at 6.36 µM | AID 485272 | 330,000 tested, 0.41% active | recombinant PAD4, RCA probe fluorescence polarization;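 active = percent inhibition above a cutoff equal to the mean of all tested compounds plus 3 SD, cut at about 15% in these data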;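 note: 0% = PAD4 with RCA probe and DMSO and 100% = probe without PAD4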
# Fam108B counter = Fam108B inhibition, counter-screen for RBBP9 inhibitors; recombinant Fam108B, FP-Rh probe fluorescence polarization; inhibition, % at 9.51 µM; 300,000 tested, 0.33% active; AID 1947;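 active = inhibition above the screen mean inhibition plus 3 SD, computed separately per campaign, cut at about 18% in these data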;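 note: inhibitors lower polarization as less probe binds the enzyme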
# GSTO1 counter = GSTO1 inhibition, counter-screen for RBBP9 inhibitors. P78417. recombinant GSTO1, activity-based probe fluorescence polarization. inhibition, % at 5.96 µM. 300,000 tested, 1.1% active. AID 1974;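 active = inhibition above the campaign mean inhibition plus 3 SD, cut at about 35% in these data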;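 note: 0% = GSTO1-1 with DMSO and 100% = wells lacking GSTO1-1 enzyme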
# Fam108b inh conf = Fam108b (mouse) hydrolase inhibition, confirmation assay. recombinant Fam108b, FP-Rh probe fluorescence polarization. 930 tested, 44% active. shares compounds with Fam108B counter. inhibition, % at 9.51 µM;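 active = inhibition above a limit from the primary screen, the mean over all compounds plus 3 SD, cut at about 19% in these data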;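 note: 0% = median of active Fam108b wells and 100% = catalytically dead S170A mutant; inhibitors free the probe so polarization falls as inhibition rises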
# Fam108b inh = mouse ABHD17B inhibition; 260 tested, 44% active; inhibition, % at 20 µM; AID 588649; recombinant Fam108b, gel-based ABPP, fluorophosphonate probe; shares compounds with Fam108B counter; in the data active = inhibition above about 40%
# An asterisk follows results filed as active; · = not tested or not shown. A selection: hits, their analogues and other compounds. The true share with any hit is near 1.8%.
SMILES,LYPLA2 counter,LYPLA1 inh,PME-1 inh,PAD4 inh,Fam108B counter,GSTO1 counter,Fam108b inh conf,others
CN1CCN(c2ccc(NC(=O)c3ccc(C(F)(F)F)cc3)cn2)CC1,-1,-2,-1,-1,2,1,·,
Nc1c(S(=O)(=O)c2cccc(Cl)c2)c2nc3ccccc3nc2n1/N=C/c1ccc(O)c(O)c1,-6,-24,51*,-15,77*,-81,140*,
CCN(c1ccccc1)S(=O)(=O)c1ccc(NC(=O)c2nc(S(C)(=O)=O)ncc2Cl)cc1,-5,-12,17,-2,38*,-47,37*,Fam108b inh=80*
O=C(N/N=C/c1ccc([N+](=O)[O-])cc1)c1ccc(COc2ccccc2-c2ccccc2)cc1,-11,-11,-11,2,26*,6,3,
Cc1nc2ccccc2c(=O)n1N=C/C=C/c1ccccc1,·,·,·,·,·,·,·,Fam108b inh=0
Cc1ccc(C)c(S(=O)(=O)Nc2cc(SCC(=O)O)c(O)c3ccccc23)c1,35*,4,28*,33*,29*,87*,-10,
C=CCOc1cccc(C2/C(=C(\O)c3ccc4c(c3)OCCO4)C(=O)C(=O)N2CCN2CCOCC2)c1 (stereo not given),2,-2,3,3,3,2,·,
Cc1cc(C)nc(SCC(=O)NC(=O)c2ccccc2O)n1,·,·,·,1,·,·,·,
O=C(NCc1ccco1)c1cccc(Nc2nc3ccc(Br)cc3[nH]2)c1,-37,-17,24,-2,25*,-24,11,
Cc1cccc2c(N=O)c(O)[nH]c12,12,7,53*,-9,27*,-5,24*,
Cc1ccc(-c2nc(Nc3cccc(O)c3)c3ccccc3n2)cc1,-32,-28,-9,-1,1,-20,·,
CC1=C/C(=C(\c2ccc(O)c(C)c2)c2ccccc2S(=O)(=O)O)C=CC1=O,4,0,0,4,5,10,·,
C=CCN=C1S/C(=C\N(C)C)C(=O)N1S(=O)(=O)c1ccc(C)cc1,·,·,·,-7,·,·,·,
COc1cccc2c1nc(C)c1cc(C)oc12,1,0,3,-5,-6,-2,·,
CCCOc1ccc(C2Nc3cccc4cccc(c34)N2)cc1,-4,-7,49*,-2,25*,19,15,
Oc1c(Br)cc(/C=N/Nc2nncc3ccccc23)cc1Br,-5,1,5,2,19*,9,23*,
Cc1cc(NC(=O)CC2(CC(=O)O)CCCC2)n(C)n1,5,-1,-4,-1,1,-6,·,
O=C(Cc1cc(=O)[nH][nH]1)N/N=C/c1c(F)cccc1Cl,-11,-2,-1,-16,-1,34,·,
Cc1ccc([N+](=O)[O-])cc1-c1[nH]c(-c2ccc(O)c(O)c2)nc1-c1ccccc1,-9,-11,18,-5,17,6,·,
CC(=O)c1cccc(NC(=O)C2C3C=CC(C3=C(c3ccccc3)c3ccccc3)C2C(=O)O)c1 (stereo not given),2,3,-8,2,-9,-10,·,
COc1cccc(C(=O)O[C@@H]2[C@H](Cc3ccccc3)NS(=O)(=O)[C@H]3C[C@@H]4C=C[C@]23O4)c1,-12,-9,-4,-1,·,·,·,
CC(C)(C)n1nnnc1C(c1cccs1)N(Cc1ccccc1)Cc1ccco1 (stereo not given),9,3,-1,0,-4,-3,·,
CC1(C)CC(=O)C2=C(C1)Nc1ccccc1NC2c1ccc([N+](=O)[O-])cc1 (stereo not given),2,-1,5,1,-2,-3,·,
N=C1/C(=C\c2ccc(-c3cc(Cl)cc(Cl)c3)o2)C(=O)N=C2SC=C(c3ccccc3)N12,-8,-5,23,-16,5,-10,·,
O=C1NC(=S)/C(=C\c2ccc(-c3ccccc3Cl)o2)S1,11,10,37*,-3,29*,35*,45*,Fam108b inh=65*
SMILES,LYPLA2 counter,LYPLA1 inh,PME-1 inh,PAD4 inh,Fam108B counter,GSTO1 counter,Fam108b inh conf,others
Cc1ccnc(N=Cc2nc(-c3ccccc3Br)oc2O)c1,10,5,-7,-2,22*,3,80*,Fam108b inh=75*
COc1ccc(S(=O)(=O)NCc2ccc(F)cc2)cc1OC,-7,5,1,-2,-2,2,·,
COc1ccc(-n2nc(C(=O)NCC(=O)N3CCOCC3)c3ccccc3c2=O)cc1OC,6,6,1,-3,-5,2,·,
COc1ccc(-c2nc(-c3ccccc3)c(-c3cc([N+](=O)[O-])ccc3C)[nH]2)cc1O,1,-4,39*,-5,28*,-24,11,
COCc1c(C(=O)N/N=C/c2c[nH]c3ccccc23)nnn1-c1nonc1N,5,2,2,-4,1,-2,·,
Cc1cc(C(=O)CSc2ncccn2)c(C)n1Cc1ccco1,2,1,-1,-2,19*,5,5,
CCOc1ccc2c(c1)C(C)=CC(C)(C)N2,-3,4,2,-7,·,·,·,
C/C(=N/NC(=O)CN(c1ccccc1)S(=O)(=O)c1ccccc1)c1ccccc1O,-21,-15,-4,0,-6,-2,·,
Cc1cc(Sc2nc(NC(C)C)nc(NC(C)C)n2)nc(Cl)n1,2,1,-4,6,-1,-2,·,
CC(OC(=O)c1cccc(-n2cnnn2)c1)c1nc2ccccc2c(=O)[nH]1 (stereo not given),-1,-2,6,-3,·,·,·,
CCOC(=O)/C(=N\Nc1ccc(Cl)cc1)c1csc(Nc2ccccc2)n1,5,-5,29*,2,21*,2,27*,
O=C(COC(=O)CNC(=O)c1ccc(Cl)cc1)Nc1cccc(S(=O)(=O)N2CCCC2)c1,2,1,-2,-6,64*,-3,-5,
O=C(C1=C[C@H](c2csc3ccccc23)C[C@H](OCc2ccc(CO)cc2)O1)N1CCOCC1,-6,-2,0,1,-2,3,·,
CCC(=O)Nc1ccc(C(=O)NNC(=O)COc2cccc(C)c2)cc1,-3,-8,-13,0,-7,3,·,
Cc1ccc2[nH]c(C)c(/C=N/Nc3nc4ccccc4s3)c2c1,-4,0,58*,2,27*,-25,3,
COc1ccc(C2Nc3cccc4cccc(c34)N2)cc1Br,2,-10,32*,-5,37*,32,6,
Cc1nc(N2CCC(C)CC2)c2nnn(Cc3ccccc3)c2n1,-1,-3,-1,-1,2,6,·,
CCC(C)(C)NC(=O)Cn1c(-c2ccc(C)cc2)noc1=O,2,2,5,-2,1,0,·,
CC(C)NC[C@H](O)COc1ccc(CC(N)=O)cc1,2,-3,1,1,-2,9,·,

# Assay outcomes: PubChem BioAssay, The Scripps Research Institute Molecular Screening Center
